Publication PMC11062922 (Nature Chemical Biology, 2023)
Read-outs that look alike come from different tables or passages of the source.

Key:
Parameters in all cases: species or system human, MV4-11 + K-562 + COLO205 + SK-N-BE2 + OVCAR-8
CSNK1D = settings: read-out: apparent Kd, n = 1
CSNK1E = settings: read-out: apparent Kd, n = 1
MAP2K2 = settings: read-out: apparent Kd; compound concentrations:100 nM and 1000 nM (sheet 'Samples'); n = 1
MAPK11 = settings: read-out: apparent Kd; compound concentrations:100 nM and 1000 nM (sheet 'Samples'); n = 1
MAPK14 = settings: read-out: apparent Kd, n = 1
MAPKAPK2 = settings: read-out: apparent Kd, n = 1
RAB6A;RAB6B = settings: read-out: apparent Kd; compound concentrations:100 nM and 1000 nM (sheet 'Samples'); n = 1
CSNK1A1 = settings: read-out: apparent Kd; compound concentrations: 100 nM and 1000 nM (sheet 'Samples'), CATDS: 0.118789019342549; n = 1
FLT3 = settings: read-out: apparent Kd; compound concentrations: 100 nM and 1000 nM (sheet 'Samples'), CATDS: 0.137141810176551; n = 1
MAP2K1 = settings: read-out: apparent Kd; compound concentrations: 100 nM and 1000 nM (sheet 'Samples'), CATDS: 0.12402883868582899; n = 1
MAP3K12 = settings: read-out: apparent Kd; compound concentrations: 100 nM and 1000 nM (sheet 'Samples'), CATDS: 0.14214405219183901; n = 1
PIK3C2A = settings: read-out: apparent Kd; compound concentrations: 100 nM and 1000 nM (sheet 'Samples'), CATDS: 0.1177028048525; n = 1
PLK1 = settings: read-out: apparent Kd; compound concentrations: 100 nM and 1000 nM (sheet 'Samples'), CATDS: 0.134584248305568; n = 1
CLK1 = settings: read-out: apparent Kd; compound concentrations: 100 nM and 1000 nM (sheet 'Samples'), CATDS: 0.240445755473225; n = 1
CLK4 = settings: read-out: apparent Kd; compound concentrations: 100 nM and 1000 nM (sheet 'Samples'), CATDS: 0.26423272520910102; n = 1
NEK3 = settings: read-out: apparent Kd; compound concentrations: 100 nM and 1000 nM (sheet 'Samples'), CATDS: 0.168041576676878; n = 1
PIK3CG = settings: read-out: apparent Kd; compound concentrations: 100 nM and 1000 nM (sheet 'Samples'), CATDS: 0.474922434423799; n = 1
MERTK = settings: read-out: apparent Kd; compound concentrations: 100 nM and 1000 nM (sheet 'Samples'), CATDS: 0.12955803655980599; n = 1
PIK3CD = settings: read-out: apparent Kd; compound concentrations: 100 nM and 1000 nM (sheet 'Samples'), CATDS: 0.42646415805735; n = 1
COX5A = settings: read-out: apparent Kd; compound concentrations: 100 nM and 1000 nM (sheet 'Samples'), CATDS: 4.1546789230528999E-2; n = 1
GSK3A = settings: read-out: apparent Kd; compound concentrations: 100 nM and 1000 nM (sheet 'Samples'), CATDS: 6.2645628894546598E-2; n = 1
GSK3B = settings: read-out: apparent Kd; compound concentrations: 100 nM and 1000 nM (sheet 'Samples'), CATDS: 5.5933303342936301E-2; n = 1
GTPBP4 = settings: read-out: apparent Kd; compound concentrations: 100 nM and 1000 nM (sheet 'Samples'), CATDS: 4.05365212601312E-2; n = 1
LATS1 = settings: read-out: apparent Kd; compound concentrations: 100 nM and 1000 nM (sheet 'Samples'), CATDS: 6.4509671540351102E-2; n = 1
PAK4 = settings: read-out: apparent Kd; compound concentrations: 100 nM and 1000 nM (sheet 'Samples'), CATDS: 5.9667413912450298E-2; n = 1
PAK6 = settings: read-out: apparent Kd; compound concentrations: 100 nM and 1000 nM (sheet 'Samples'), CATDS: 9.5972545463879802E-2; n = 1
PKN1 = settings: read-out: apparent Kd; compound concentrations: 100 nM and 1000 nM (sheet 'Samples'), CATDS: 5.7657473805166601E-2; n = 1
PKN2 = settings: read-out: apparent Kd; compound concentrations: 100 nM and 1000 nM (sheet 'Samples'), CATDS: 4.3276435854429397E-2; n = 1
PRKACA = settings: read-out: apparent Kd; compound concentrations: 100 nM and 1000 nM (sheet 'Samples'), CATDS: 0.169432353175829; n = 1
PRKACB = settings: read-out: apparent Kd; compound concentrations: 100 nM and 1000 nM (sheet 'Samples'), CATDS: 0.14426679409785001; n = 1
PRKCD = settings: read-out: apparent Kd; compound concentrations: 100 nM and 1000 nM (sheet 'Samples'), CATDS: 4.3301317069520798E-2; n = 1
PRKCQ = settings: read-out: apparent Kd; compound concentrations: 100 nM and 1000 nM (sheet 'Samples'), CATDS: 0.16159232019623801; n = 1
PRKG1 = settings: read-out: apparent Kd; compound concentrations: 100 nM and 1000 nM (sheet 'Samples'), CATDS: 5.6874913121809097E-2; n = 1
PRKX = settings: read-out: apparent Kd; compound concentrations: 100 nM and 1000 nM (sheet 'Samples'), CATDS: 0.106921293671462; n = 1
ROCK2 = settings: read-out: apparent Kd; compound concentrations: 100 nM and 1000 nM (sheet 'Samples'), CATDS: 4.7086778656787398E-2; n = 1
[1] = compound concentrations:100 nM and 1000 nM (sheet 'Samples')

`CCc1ccc(Oc2nccc(-c3c(-c4ccc(F)cc4)ncn3C3CCNCC3)n2)cc1` [SB-242719] was tested, and the potency estimated from few doses (CSNK1D; [1]) was 419 nM, the potency estimated from few doses (CSNK1E; [1]) was 760 nM and the potency estimated from few doses (MAP2K2) was 2280 nM. For the same compound, the potency estimated from few doses (MAPK11) was 779 nM, the potency estimated from few doses (MAPK14; [1]) was 24.4 nM and the potency estimated from few doses (MAPKAPK2; [1]) was 13.3 nM. For the same compound, the potency estimated from few doses (RAB6A;RAB6B) was 1360 nM.
Compound `CC(C)(C)n1cnc2c(N)ncnc21` [SKF-97359] has a potency estimated from few doses (CSNK1A1) of 1870 nM, a potency estimated from few doses (CSNK1D; compound concentrations: 100 nM and 1000 nM (sheet 'Samples'), CATDS: 0.12511674231417799) of 1680 nM and a potency estimated from few doses (CSNK1E; compound concentrations: 100 nM and 1000 nM (sheet 'Samples'), CATDS: 0.10783492256042899) of 2330 nM. The potency estimated from few doses (FLT3) was 1410 nM, the potency estimated from few doses (MAP2K1) was 1710 nM and the potency estimated from few doses (MAP3K12) was 1320 nM. The potency estimated from few doses (PIK3C2A) was 1910 nM and the potency estimated from few doses (PLK1) was 1460 nM.
Compound `CC(C)C(=O)N[C@@H]1CCN(C(=O)Nc2nc3c(s2)-c2nc(-c4ccccc4Cl)ncc2CC3)C1` [BI00047804] has a potency estimated from few doses (CLK1) of 416 nM, a potency estimated from few doses (CLK4) of 334 nM and a potency estimated from few doses (NEK3) of 1310 nM. For the same compound, the potency estimated from few doses (PIK3CG) was 115 nM.
Compound `COc1nccc(-c2c(-c3ccc(F)cc3)ncn2CCCN2CCOCC2)n1` [SB-282852] has a potency estimated from few doses (CSNK1D; compound concentrations: 100 nM and 1000 nM (sheet 'Samples'), CATDS: 0.15826837082796799) of 746 nM, a potency estimated from few doses (CSNK1E; compound concentrations: 100 nM and 1000 nM (sheet 'Samples'), CATDS: 0.12159851027947199) of 1580 nM and a potency estimated from few doses (MAPK14; compound concentrations: 100 nM and 1000 nM (sheet 'Samples'), CATDS: 0.160477931801707) of 722 nM. The potency estimated from few doses (MAPKAPK2; compound concentrations: 100 nM and 1000 nM (sheet 'Samples'), CATDS: 0.19368451795267799) was 478 nM, the potency estimated from few doses (MERTK) was 1280 nM and the potency estimated from few doses (PIK3CD) was 128 nM.
Work on `CCn1c(-c2nonc2N)nc2c(C#CC(C)(C)O)nc(OC[C@H](N)c3ccccc3)cc21` [GSK943949A] yielded a potency estimated from few doses (COX5A) of 1670 nM, a potency estimated from few doses (GSK3A) of 424 nM and a potency estimated from few doses (GSK3B) of 576 nM. For the same compound, the potency estimated from few doses (GTPBP4) was 1880 nM, the potency estimated from few doses (LATS1) was 394 nM and the potency estimated from few doses (PAK4) was 482 nM. For the same compound, the potency estimated from few doses (PAK6) was 167 nM, the potency estimated from few doses (PKN1) was 529 nM and the potency estimated from few doses (PKN2) was 1390 nM. For the same compound, the potency estimated from few doses (PRKACA) was 64.8 nM, the potency estimated from few doses (PRKACB) was 82.7 nM and the potency estimated from few doses (PRKCD) was 1390 nM. The potency estimated from few doses (PRKCQ) was 69.5 nM, the potency estimated from few doses (PRKG1) was 549 nM and the potency estimated from few doses (PRKX) was 137 nM. For the same compound, the potency estimated from few doses (ROCK2) was 999 nM.
